Screening results as filed in PubChem BioAssay.
ELG1 DNA repair: ELG1-dependent DNA repair inhibition; AID 504467; hit rate 2.3% among 330,000; Potency, µM (highest dose often 46.1 µM), hits mostly inhibitors; HEK293T ELG1-luciferase reporter, luminescence, 16 h; DNA damage induced by 5-fluorouridine; further: nearly all actives have a fitted effect of over 55% in size
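Reporter activity after DNA damage by 5-fluorouridine is monitored. Compound-treated cells incubate 16 hr at 37 °C, then ONE-Glo is added for 30 min before luminescence reading.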
ELG1 genotox: induces genotoxicity in HEK293T cells with luciferase-tagged ELG1; HEK293T ELG1-luciferase reporter, luminescence, 16 h; Potency, µM (doses to about 46 µM), actives largely listed as activators; hit rate 1.3% among 330,000; AID 504466; further: nearly all actives have a fitted effect of over 60% in size
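DMSO vehicle served as control against compound-treated ELG1-luciferase HEK293T cells; exposure lasted 16 hr at 37 °C and 5% CO2, followed by ONE-Glo luminescence detection after 30 min.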
Rab9 promoter act: activators of Rab9 promoter; Huh7 Rab9 promoter-luciferase reporter, luminescence, 24 h; Potency, µM (highest dose often 9.22 µM), hits mostly activators; hit rate 2.8% among 320,000; AID 485297; further: nearly all actives have a fitted effect of over 60% in size
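Rab9 promoter-driven luciferase in stably transfected Huh7 cells; 1500 cells/well rested 2 h, exposed to compound in DMSO for 24 h at 37 °C, 5% CO2. Luminescence read 10 min after adding luciferase reagent at ambient temperature.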
NPC1 prom act: activators of NPC1 promoter; AID 485313; hit rate 2.4% among 320,000; Huh7 NPC1 promoter luciferase reporter, 24 h; Potency, µM (top dose mostly 9.22 µM), actives largely listed as activators; further: nearly all actives have a fitted effect of over 60% in size
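Stable NPC1-promoter luciferase Huh7 line; cpd (DMSO) 24 h, 37 °C, 5% CO2; Amplite luciferase reagent 10 min RT; luminescence readout. qHTS format.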
SMN2 splice up: enhancers of SMN2 splice variant expression; HEK293 SMN2-luciferase splicing reporter, luminescence, 30-36 h; Potency, µM (titrated, usually from 46.1 µM), usual class: activators; hit rate 2.8% among 210,000; AID 1458; further: nearly all actives have a fitted effect of over 55% in size
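HEK293 cells carry an SMN2 minigene-luciferase reporter in which exon 7 inclusion puts luciferase in frame. Cells were seeded at 2000 cells/well, attached for 10-12 hours, then exposed to compounds for 30-36 hours at 37C before ONE-Glo luminescence.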
FLuc modulator: firefly luciferase modulation, counter-screen for miR-21 project | Potency, µM (highest dose often 57.5 µM), usual class: inhibitors | purified FLuc, Km substrates, luminescence inhibition | AID 588342 | hit rate 6.9% among 360,000; further: nearly all actives have a fitted effect of over 55% in size
Target sequence (P08659 whole entry, looked up): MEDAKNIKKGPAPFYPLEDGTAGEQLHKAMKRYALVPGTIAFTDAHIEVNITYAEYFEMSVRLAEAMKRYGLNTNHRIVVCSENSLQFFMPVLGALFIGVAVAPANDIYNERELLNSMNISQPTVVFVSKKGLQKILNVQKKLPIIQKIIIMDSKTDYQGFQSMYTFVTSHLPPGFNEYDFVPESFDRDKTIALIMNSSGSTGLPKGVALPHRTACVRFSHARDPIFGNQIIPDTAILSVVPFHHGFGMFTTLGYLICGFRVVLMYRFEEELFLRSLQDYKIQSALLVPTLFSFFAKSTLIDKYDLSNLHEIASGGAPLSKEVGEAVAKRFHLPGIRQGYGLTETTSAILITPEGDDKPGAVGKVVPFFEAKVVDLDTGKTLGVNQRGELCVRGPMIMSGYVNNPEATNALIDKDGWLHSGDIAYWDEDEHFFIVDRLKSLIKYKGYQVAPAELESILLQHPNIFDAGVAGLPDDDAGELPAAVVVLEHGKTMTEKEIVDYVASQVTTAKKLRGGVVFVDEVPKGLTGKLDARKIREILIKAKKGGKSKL
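Purified P. pyralis luciferase, 10 nM final, with Km-level 10 uM D-luciferin and 10 uM ATP in 50 mM Tris acetate pH 7.5, 10 mM Mg acetate, 0.01% Tween-20, 0.05% BSA; 6-point qHTS titration about 60 µM downward; luminescence read.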
Hits are given with their value; – = inactive; ? = inconclusive; · = not tested or not shown; [ ] = remark or other dose. An excerpt weighted towards active compounds, which were near 9.3% of everything screened. The call rests on the fitted dose curve; in most records, active means well fitted curve in the direction sought with a large enough effect; inconclusive means small, poorly fitted or top-dose-only effect, or another doubt; inactive means no such curve, though single readings can be large; an effect the other way counts as inactive or inconclusive.

SMILES	ELG1 DNA repair	ELG1 genotox	Rab9 promoter act	NPC1 prom act	SMN2 splice up	FLuc modulator
COc1cc(/C=N/N=C2/NC(=O)C(Cc3ccc(F)cc3)S2)ccc1O (stereo unspecified)	?	?	–	–	–	2.7µM
O=C(COC(=O)c1ccco1)NC12CC3CC(CC(C3)C1)C2	–	–	·	·	·	·
COc1ccc(Cl)cc1NC(=O)CCC(=O)N1CCOc2ccccc21	·	·	·	·	·	–
COc1ccc(CNC(=O)Cn2ncn3c(cc4ccccc43)c2=O)cc1	–	–	–	–	·	–
Cc1cc(NC(=O)Nc2ccc(C)c(C)c2)no1	?	?	?	–	·	13µM
COc1cc(-c2cc(-c3ccc(O)cc3)nc(N)c2C#N)ccc1O	?	–	–	–	·	–
Cn1c(SCC#N)nnc1-c1ccc2c(c1)OCO2	–	–	–	–	–	–
Cc1ccc(-n2c(C)cc(C(=O)COC(=O)C3=NNC(=O)CC3)c2C)cc1	–	–	–	–	–	17µM
CCc1cc2cc(C)cc(C)c2nc1SCC(=O)N1CCN(C(=O)c2ccco2)CC1	8.2µM	–	–	–	–	–
O=C(/C=C/c1cn(-c2ccccc2)nc1-c1cccnc1)N1CCCC1	13µM	–	–	–	–	?
COc1ccc(C(=O)Nc2cc(C)on2)cc1OC	–	–	–	–	·	–
O=C(Nc1ccccc1)N1CC[C@@]2(CCCN(C(=O)c3cc(C(F)(F)F)cc(C(F)(F)F)c3)C2)C1	·	·	·	·	–	·
CC(C)c1ccc(N2C=Nc3ccc(C(C)C)cc3C2)cc1	–	?	–	–	·	?
NC(=O)c1ccc(-c2noc(-c3ccccc3F)n2)cc1	?	?	0.32µM	0.32µM	·	3µM
Cc1cc(C(=O)Nc2ccccc2C(=O)O)ccc1NC(=O)COc1cccc(C)c1C	–	–	–	–	·	6µM
COc1ccccc1N1CCN(C2CCCN(C(=O)c3oc(C)cc3C)C2)CC1 (stereo unspecified)	?	–	–	–	·	–
Nc1ccc(NC(=O)c2cccs2)cc1	?	–	–	–	·	–
COc1ccc(/C=C/C2=CCN(Cc3ccc(OC)cc3)CC2)cc1	?	–	–	–	–	–
CC1CCc2c(sc(NC(=O)C3=COCCO3)c2C(N)=O)C1 (stereo unspecified)	?	?	1.58µM	2.51µM	·	0.757µM
CN1/C(=C\C(=O)COC(=O)c2ccc(O)c(O)c2)C(C)(C)c2ccccc21	21µM	–	–	–	–	–
CCCc1nn(C)c(C(=O)Nc2ccc(C(C)(C)C)cc2)c1Cl	–	–	–	–	–	?
Cc1cc(C(=O)Cn2cnc3ccccc3c2=O)c(C)n1C1CC1	?	5.2µM	?	?	·	–
COC(=O)c1sc(NC(=O)c2cc(-c3ccccc3)nc3ccccc23)c(C#N)c1C	–	–	–	–	–	?
CC(C)c1ccc(-c2nn(-c3ccccc3)cc2C(=O)NCC2CCCO2)cc1 (stereo unspecified)	?	–	–	–	·	–
N#C/C(=N\Nc1ccc([N+](=O)[O-])cc1)C(=N)N1CCOCC1	?	?	2.8µM	?	·	?
SMILES	ELG1 DNA repair	ELG1 genotox	Rab9 promoter act	NPC1 prom act	SMN2 splice up	FLuc modulator
COc1ccccc1NC(=O)CCCC(=O)OCC(=O)c1ccc(F)cc1	–	–	–	–	·	–
Cc1ccc2c(N)c(C#N)sc2n1	–	–	–	–	?	–[2.3 µM]
O=c1[nH]c(COc2ccc(Cl)cc2Br)nc2ccccc12	?	?	2.82µM	2.82µM	·	6.01µM
COc1ccc(-c2cc(C(=O)N3CCN(c4ncccn4)CC3)c3ccccc3n2)cc1OC	6.51µM	–	–	–	·	13.5µM
COC(=O)Nc1sc2c(c1C(N)=O)CCCCCC2	–	–	–	–	–	?
O=C(c1cccc(Oc2ccc([N+](=O)[O-])cc2Cl)c1)N1CCCCC1	23.1µM	–	–	–	–	–
O=C(Nc1cccnc1)Nc1ccccn1	–	–	–	–	–	–
O=C(Nc1nccs1)c1ccc(-c2ccccc2[N+](=O)[O-])o1	?	?	2µM	2.82µM	·	4.26µM
COc1cc(SC)ccc1C(=O)Nc1c(C)cccc1C	–	–	–	–	–	–
N/C(=N\OC(=O)C12CC3CC(CC(C3)C1)C2)c1cccnc1	–	–	–	–	–	15µM
